Source: PubChem BioAssay (National Center for Advancing Translational Sciences (NCATS))
Sm TGR inh = S. mansoni TGR enzyme inhibition; purified TGR, DTNB reduction, TNB absorbance 405 nm; Potency, µM (series often up to 114 µM), for inactives: top-dose activity change, negative = inhibition, usual class: inhibitors; 3% of 360,000 active; further: on the % scale 0 is the no-effect control and ±100 the full control effect; nearly all actives have a fitted effect of over 60% in size
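TGR 20 nM + NADPH 100 uM (dispensed conc.), cpd preinc 15 min RT; start with NADPH (500 uM addition) then DTNB (15 mM addition). Kinetic TNB absorbance, 405 nm filter. Four-parameter Hill fit across titration.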
AmpC no deterg = blocks E. coli AmpC beta-lactamase in detergent-free assay; P00811; AmpC nitrocefin hydrolysis, absorbance 480 nm, 0.0001% Triton; Potency, µM (highest dose often 57.1 µM), for inactives: at the top dose activity change, negative = inhibition, hits mostly inhibitors; 0.52% of 330,000 active;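 further: plate controls were no compound for no effect and no enzyme for full effect; nearly all actives have a fitted effect of over 20% in size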
Target sequence (P00811 whole entry, looked up): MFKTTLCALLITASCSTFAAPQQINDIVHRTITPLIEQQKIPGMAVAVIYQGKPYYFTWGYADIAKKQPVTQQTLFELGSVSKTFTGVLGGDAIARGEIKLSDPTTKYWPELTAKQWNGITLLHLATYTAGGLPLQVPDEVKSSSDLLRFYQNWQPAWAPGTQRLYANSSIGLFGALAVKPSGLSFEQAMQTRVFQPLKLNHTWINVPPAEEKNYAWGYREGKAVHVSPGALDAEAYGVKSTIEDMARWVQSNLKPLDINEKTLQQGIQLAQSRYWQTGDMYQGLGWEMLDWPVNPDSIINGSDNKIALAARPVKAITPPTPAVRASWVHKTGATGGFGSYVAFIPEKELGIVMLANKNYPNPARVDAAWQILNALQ
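20 mM phosphate pH 7.0 + 0.01% (detergent screen) or 0.0001% Triton X-100; 5.3 nM AmpC reagent; cpd preinc 15 min RT; nitrocefin (800 uM stock) to start; A480 q20 s × 4 min; Activity was normalised to no-enzyme and no-compound control wells.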
AmpC detergent = blocks E. coli AmpC beta-lactamase in detergent assay | P00811 | AmpC hydrolysis of nitrocefin, absorbance 480 nm, 0.01% Triton | AID 485294 | Potency, µM (highest dose often 114 µM), without a hit: at the highest dose activity change, negative = inhibition, actives largely listed as inhibitors | 0.041% of 370,000 active;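 further: 0% = no-compound wells and -100% = no-enzyme wells; nearly all actives have a fitted effect of over 25% in size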
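AmpC (5.3 nM in the dispensed reagent) in 20 mM phosphate pH 7.0 with 0.01% (detergent screen) or 0.0001% Triton X-100 was preincubated with compounds for 15 min at room temperature. Nitrocefin was then added from an 800 uM solution, and hydrolysis was followed at 480 nm.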
Pf growth 48h = inhibits P. falciparum growth in the first generation, 48 h | P. falciparum luciferase growth in erythrocytes, 48 h | Potency, µM (top dose mostly 28.7 µM), for inactives: at the top dose activity change, negative = inhibition, hits mostly inhibitors | 5.9% of 310,000 active | AID 504832; further: on the % scale 0 is the no-effect control and ±100 the full control effect
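First compound was added to culture medium, then infected red cells at 0.1% parasitemia and 2% hematocrit (final). After incubation at 37 C under 5% CO2, luciferase detection reagent was dispensed and light output recorded.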
Pf growth 96h = P. falciparum growth inhibition at 96 hours; P. falciparum luciferase reporter growth, 96 h; Potency, µM (titrated, usually from 28.7 µM), for inactives: at the highest dose activity change, negative = inhibition, actives largely listed as inhibitors; 6.9% of 320,000 active; further: on the % scale 0 is the no-effect control and ±100 the full control effect
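Cell-based qHTS: luciferase-tagged P. falciparum in erythrocytes (2% hematocrit, 0.05% parasitemia final) incubated with compounds for 96 hours, 37 C, 5% CO2; luciferase detection reagent then added and luminescence measured.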
SARS PLpro yeast = inhibitors of SARS-CoV papain-like protease in yeast. 0.19% of 330,000 active. S. cerevisiae expressing SARS-CoV PLpro, growth rescue. Potency, µM (doses to about 32.9 µM), for the others: top-dose activity, positive = growth rescue, hits mostly activators; calls by dose curve; further: 0% is about no effect; nearly all actives have a fitted effect of over 55% in size
Starred values were filed as active, the others as inactive. Sampled rows, rich in hits. Any-hit rate of the full collection: about 12%. Unless noted, the call rests on the fitted dose curve; in most records, active means well fitted curve in the direction sought with a large enough effect; inconclusive means small, poorly fitted or top-dose-only effect, or another doubt; inactive means no such curve, though single readings can be large; an effect the other way counts as inactive or inconclusive. Potency means the concentration at half of the fitted maximal effect.

`CCN(c1ccccc1)S(=O)(=O)c1ccc(NC(=O)c2cc(=O)c3ccc(C)c(C)c3o2)cc1` gave Sm TGR inh 0% and AmpC detergent -7%.
Screening O=S(=O)(c1ccccc1)c1nc(-c2ccc(Cl)cc2)oc1NCCCN1CCOCC1 returned Sm TGR inh inconclusive, AmpC no deterg 31%, AmpC detergent inconclusive, Pf growth 48h 5%, Pf growth 96h inconclusive and SARS PLpro yeast 3%.
For CCOC(=O)c1ccc(NC(=O)CN2C(=O)c3cccnc3Sc3ccccc32)cc1 the results were Sm TGR inh 9% and AmpC detergent 13%.
For COc1cc(OC)cc(C(=O)NNC(=S)NC(=O)c2cccnc2)c1 the results were Sm TGR inh -2%, AmpC no deterg -5%, AmpC detergent -1%, Pf growth 48h 9%, Pf growth 96h inconclusive and SARS PLpro yeast 3%.
`COc1ccccc1CCNC(=O)CCn1c(=O)c2cccn2c2ccc(F)cc21` gave Sm TGR inh inconclusive, AmpC no deterg -15%, AmpC detergent -5%, Pf growth 48h -12%, Pf growth 96h -27% and SARS PLpro yeast -2%.
O=C(Nc1ccc(C(=O)N2CCCCC2)cc1)c1ccc(Br)cc1 was read as Sm TGR inh 2%, AmpC no deterg -5%, AmpC detergent 0%, Pf growth 48h inconclusive, Pf growth 96h 4.1µM* and SARS PLpro yeast -3%.
CCOC(=O)C1(CCOc2ccccc2)CCN(Cc2cc(OC)ccc2OC)CC1 was read as Sm TGR inh -10%, AmpC no deterg 44%, AmpC detergent inconclusive, Pf growth 48h inconclusive, Pf growth 96h 0% and SARS PLpro yeast -1%.
Screening C/C(CC(=O)Nc1cccc2c1CCCC2)=N\NC(=O)COc1ccccc1 returned Sm TGR inh 25%, AmpC no deterg 0%, AmpC detergent 3%, Pf growth 48h 12%, Pf growth 96h 2.1µM* and SARS PLpro yeast 17%.
`CC1CCCCN1Cc1c(O)ccc2c(=O)c(-c3ccc(Br)cc3)coc12` (stereo not drawn) gave Sm TGR inh 9%, AmpC no deterg 36%, AmpC detergent -1%, Pf growth 48h 7.4µM*, Pf growth 96h 5.9µM* and SARS PLpro yeast 0%.
CCOC(=O)c1c(C)[nH]c(C)c1C(=O)CSc1nnnn1-c1ccccc1 was read as Sm TGR inh inconclusive, AmpC no deterg -13%, AmpC detergent inconclusive, Pf growth 96h 12µM* and SARS PLpro yeast -5%.
CCOC(=O)c1c(S(=O)(=O)N2CCCC(C(=O)Nc3cc(C)ccn3)C2)c(C)n(C)c1C (stereo not drawn) was read as Sm TGR inh 3% and AmpC detergent 6%.
Screening CC(C)(C)C(O)C(Oc1ccc(Cl)cc1)n1cncn1 (stereo not drawn) returned Sm TGR inh 4%, AmpC no deterg 32%, AmpC detergent -1%, Pf growth 48h inconclusive, Pf growth 96h -12% and SARS PLpro yeast -20%.
Screening CC1(C)c2ssc(=S)c2-c2ccccc2N1C(=O)c1ccco1 returned Sm TGR inh 3%, AmpC no deterg -16%, AmpC detergent -8%, Pf growth 48h inconclusive, Pf growth 96h 1µM* and SARS PLpro yeast -4%.
For O=C(Cn1cnc2nc3c(cc2c1=O)CCCC3)Nc1ccc(F)cc1Cl the results were Sm TGR inh 1% and AmpC detergent 11%.
CCCN(CCC)S(=O)(=O)c1ccc(NC(=O)c2cc(C(=O)OC)cc([N+](=O)[O-])c2)cc1 was read as Sm TGR inh 16%, AmpC no deterg -14%, AmpC detergent -3%, Pf growth 48h inconclusive, Pf growth 96h 1.9µM* and SARS PLpro yeast 7%.
